Assay results published in PubChem BioAssay (NCATS).
Several values for one entry are separate records, joined by “and”; a condition that tells them apart may be missing. Equal values may be shown once. Results filed as inconclusive are left out. Unmarked numbers belong to inactive results. Activity calls are given as the source filed them. Calls follow the shape of the dose curve; as a rule, active = well fitted curve in the direction sought with a large enough effect; inconclusive = small, poorly fitted or top-dose-only effect, or another doubt; inactive = no such curve, though single readings can be large; an effect the other way counts as inactive or inconclusive.

Key:
[1] = target: Cellular tumor antigen p53 (Homo sapiens) (UniProt P04637); experiment: Primary qHTS for small molecule compounds that upregulate eGFP-tagged delta133p53alpha (in N-terminal) cells. (AID 2060322); conditions: NCI-H358 eGFP-delta133p53alpha fluorescence, 24 h; activation: active compounds read high; also: nearly all actives have a fitted effect of over 75% in size; also: potency is read from the fitted curve at half-maximal effect;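 as to activation: series mostly up to about 56 µM; 0% = DMSO vehicle and 100% = reference activator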
Chain of Cellular tumor antigen p53 (Homo sapiens) (P04637 whole entry, looked up): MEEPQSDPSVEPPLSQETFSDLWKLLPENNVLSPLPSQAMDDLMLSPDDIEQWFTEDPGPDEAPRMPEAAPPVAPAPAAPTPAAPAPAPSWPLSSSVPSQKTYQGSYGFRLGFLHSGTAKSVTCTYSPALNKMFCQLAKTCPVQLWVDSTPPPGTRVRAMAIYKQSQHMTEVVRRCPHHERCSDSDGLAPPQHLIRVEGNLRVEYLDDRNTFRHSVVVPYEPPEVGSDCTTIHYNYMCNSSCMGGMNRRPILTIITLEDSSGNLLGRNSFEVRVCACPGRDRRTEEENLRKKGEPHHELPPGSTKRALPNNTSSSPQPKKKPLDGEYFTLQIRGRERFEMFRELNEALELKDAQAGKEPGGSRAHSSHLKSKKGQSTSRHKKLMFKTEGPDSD
Summary of the method: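 NCI-H358 cells pre-induced 24 h with 10 ng/ml doxycycline to express N-terminal eGFP-delta133p53alpha, then dosed 24 h at 37C without doxycycline; fixed, Hoechst-stained, GFP intensity by laser scanning cytometry, normalized to DMSO (0%) and 57.5 uM 5-azacytidine (100%).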

[2] = target: Aldehyde dehydrogenase, mitochondrial (Homo sapiens) (UniProt P05091); experiment: qHTS for Inhibitors of the Aldehyde Dehydrogenase Family (ALDH2) Primary screen (AID 2061308);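 also: plate controls were vehicle for no effect and reference inhibitor for full effect; nearly all actives have a fitted effect of over 55% in size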
[3] = BET inhibitor-based combinations targeting novel dependencies in MECOM-rearranged (r) AML: SET-2 cell line (AID 2202231); conditions: SET-2 AML cells viability, CellTiter-Glo luminescence, 48 h; viability: active compounds read low, concentration not given here; also: nearly all actives have a fitted effect of over 35% in size; also: potency is read from the fitted curve at half-maximal effect;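 as to viability: plate controls were DMSO treated cells for no effect and wells without cells for full effect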
Summary of the method: (§1)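 A 48 hr incubation preceded viability reading by CellTiter-Glo, with 15 min room-temperature development. Dose series had 11 points; normalization used DMSO and empty wells; AUC was computed and mean-centered per line as Z-AUC.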

[4] = BET inhibitor-based combinations targeting novel dependencies in MECOM-rearranged (r) AML: OCI-AML3 cell line (AID 2202232); conditions: Potency: OCI-AML3 viability; also: nearly all actives have a fitted effect of over 35% in size; also: potency is read from the fitted curve at half-maximal effect
Summary of the method: as §1

[5] = BET inhibitor-based combinations targeting novel dependencies in MECOM-rearranged (r) AML: HNT-34 cell line (AID 2202234); also: nearly all actives have a fitted effect of over 35% in size; also: potency is read from the fitted curve at half-maximal effect
Summary of the method: (§2)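 Each compound is tested in an 11-point concentration series against 500 seeded cells/well for 48 hr. The luminescent viability signal is normalized to DMSO and blank wells, then reduced to AUC and a cell-line-centred Z-AUC.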

[6] = BET inhibitor-based combinations targeting novel dependencies in MECOM-rearranged (r) AML: UCSD-AML1 cell line (AID 2202235); also: nearly all actives have a fitted effect of over 40% in size; also: potency is read from the fitted curve at half-maximal effect
Summary of the method: as §2

[7] = BET inhibitor-based combinations targeting novel dependencies in MECOM-rearranged (r) AML: AML-191 cell line (AID 2202236; also: nearly all actives have a fitted effect of over 35% in size; also: potency is read from the fitted curve at half-maximal effect)
Summary of the method: as §1

[8] = BET inhibitor-based combinations targeting novel dependencies in MECOM-rearranged (r) AML: AML-194 cell line (AID 2202237; also: nearly all actives have a fitted effect of over 40% in size; also: potency is read from the fitted curve at half-maximal effect)
Summary of the method: as §1

[9] = target: Retinaldehyde dehydrogenase 3 (Homo sapiens) (UniProt P47895); experiment: qHTS for Inhibitors of the Aldehyde Dehydrogenase Family (ALDH1A3) Confirmatory screens (AID 2061311); also: potency is read from the fitted curve at half-maximal effect; nearly all actives have a fitted effect of over 60% in size
[10] = target: Retinaldehyde dehydrogenase 3 (Homo sapiens) (UniProt P47895); experiment: qHTS for Inhibitors of the Aldehyde Dehydrogenase Family (ALDH1A3) Primary screen (AID 2061315); also: potency is read from the fitted curve at half-maximal effect
[11] = target: Aldehyde dehydrogenase 1A1 (Homo sapiens) (UniProt P00352); experiment: qHTS for Inhibitors of the Aldehyde Dehydrogenase Family (ALDH1A1) Confirmatory screens (AID 2061316); also: potency is read from the fitted curve at half-maximal effect; nearly all actives have a fitted effect of over 65% in size
[12] = target: Retinaldehyde dehydrogenase 3 (Homo sapiens) (UniProt P47895); experiment: qHTS for Inhibitors of the Aldehyde Dehydrogenase Family (ALDH1A3) Validation screen (AID 2061312); also: nearly all actives have a fitted effect of over 45% in size; also: potency is read from the fitted curve at half-maximal effect
[13] = BET inhibitor-based combinations targeting novel dependencies in MECOM-rearranged (r) AML: MV-4-11 cell line (AID 2202233); also: potency is read from the fitted curve at half-maximal effect; nearly all actives have a fitted effect of over 45% in size
Summary of the method: as §2

## CCCCOc1ccc(C(=O)Nc2ccc(F)cc2F)cc1
[1]
  activation: -9.74% and -2.39%
[2]
  Potency: inactive
[3]
  viability: 103%
[4]
  Potency: inactive
[5]
  Potency: inactive
[6]
  Potency: inactive
[7]
  Potency: inactive
[8]
  Potency: inactive

## C/C=C/C=C/C(CC(=O)O)Nc1ccc(C=O)cc1 (stereo not drawn)
[1]
  activation: -13.7%
[9]
  Potency: 12.7 µM (active)
[10]
  Potency: inactive
[11]
  Potency: 2.01 µM (active)

## O=C(/C=C/C=C/c1ccc2c(c1)OCO2)N1CCCCC1
[1]
  activation: -7.63%
[2]
  Potency: inactive
[3]
  viability: 96.4%
[4]
  Potency: 18.6 µM (active)
[5]
  Potency: inactive
[6]
  Potency: inactive
[7]
  Potency: inactive
[8]
  Potency: inactive

## Cc1cc(O)cc(Oc2cc(C)c(C(=O)O)c(O)c2)c1
[1]
  activation: -7.63%
[9]
  Potency: 22.5 µM (active)
[11]
  Potency: 17.9 µM (active)

## C=CC(=O)N1CC(N2CCN(C(=O)CNc3cc(C4CC4)c(Cl)cc3O)CC2)C1
[1]
  activation: 10%
[9]
  Potency: 4 µM (active)
[12]
  Potency: 10 µM (active)
[10]
  Potency: 2.51 µM (active)
[11]
  Potency: 22.5 µM (active)

## O=c1[nH]nc(OCCCc2ccc(Cl)cc2)c(NCc2cccnc2)c1Br
[1]
  activation: -4.06% and -19.1%
[2]
  Potency: inactive
[10]
  Potency: inactive
[8]
  Potency: 20.9 µM (active)

## CC1=C(C(=O)OC2CCCCC2)C(c2ccc([N+](=O)[O-])cc2)C2=C(CC(C)(C)CC2=O)N1 (stereo not drawn)
[1]
  activation: 7.16%
[9]
  Potency: 2.25 µM (active)
[12]
  Potency: 5.62 µM (active)
[10]
  Potency: 7.08 µM (active)
[11]
  Potency: 10.1 µM (active)

## COc1cc2c(cc1OCCCN1CCCC1)N=C(N)C21CCC1
[1]
  activation: 5.59%
[2]
  Potency: inactive
[5]
  Potency: inactive
[6]
  Potency: inactive
[7]
  Potency: inactive
[8]
  Potency: inactive

## COc1cc(N2CCC(N)CC2)ccc1Nc1ncc(Cl)c(-c2c[nH]c3ccccc23)n1
[1]
  Potency: 26.9 µM (active)
[2]
  Potency: inactive
[3]
  Potency: 18.6 µM (active)
[4]
  Potency: 5.9 µM (active)
[13]
  Potency: 0.0661 µM (active)
[5]
  Potency: 1.32 µM (active)
[6]
  Potency: 1.48 µM (active)
[7]
  Potency: 8.33 µM (active)
[8]
  Potency: 10.5 µM (active)

## Cc1cc2c(N3CCCC3)nc(N3CCCC3)nc2n1C
[1]
  activation: -16.7%
[9]
  Potency: 14.2 µM (active)
[10]
  Potency: inactive
[11]
  Potency: 11.3 µM (active)

## CNC(=O)c1ccccc1Nc1nc(Nc2ccc(N3CCOCC3)cc2OC)ncc1Cl
[1]
  Potency: 3.06 µM (active) and 21.3 µM (active)
[2]
  Potency: inactive
[3]
  Potency: 16.6 µM (active)
[13]
  Potency: 0.263 µM (active)
[5]
  Potency: 1.32 µM (active)
[6]
  Potency: 2.35 µM (active)

## COC(=O)[C@H](c1ccccc1Cl)N1CCC2SC(=O)C=C2C1 (stereo partly drawn)
[1]
  activation: 16.3%
[10]
  Potency: inactive

## Clc1ccc(Cn2c(Cc3ccccc3)nc3ccccc32)cc1
[1]
  activation: -5.25%
[12]
  Potency: inactive
[10]
  Potency: inactive

## C/C(=C\Cc1c(O)c(Cl)c(C)c(C=O)c1O)CC/C=C(\C)[C@H]1CC(=O)C(C)(C)O1
[1]
  activation: -20.6%
[10]
  Potency: inactive

## COC(=O)CC1OC(C)C2=C(O)c3c(O)cccc3C(=O)C23OC13 (stereo not drawn)
[1]
  Potency: 5.88 µM (active)
[10]
  Potency: 1.58 µM (active)

## Cc1cc(NC(=O)Nc2ccc(F)c(F)c2)n(-c2ccccc2)n1
[1]
  activation: -15.8%
[12]
  Potency: inactive
[10]
  Potency: inactive

## O=C(O)c1cc(I)ccc1NC(=O)[C@H](Cc1ccccc1)NCc1ccccc1
[1]
  activation: -19.7%
[10]
  Potency: inactive

## C/C=C/CCC1Cc2cc(O)c(CCCC)c(O)c2C(=O)O1 (stereo not drawn)
[1]
  activation: -16%
[10]
  Potency: inactive
